In PubChem BioAssay (NCATS):
Values joined by “and” are separate entries in the source; they are usually repeats but may differ in a detail not shown here. Equal entries are not always repeated. Inconclusive results are not listed. Active and inactive are the calls of the source. Calls come from the whole dose curve; as a rule, active = well fitted curve in the direction sought with a large enough effect; inconclusive = small, poorly fitted or top-dose-only effect, or another doubt; inactive = no such curve, though single readings can be large; an effect the other way counts as inactive or inconclusive.

Columns and labels:
[1] = molecular target: Cellular tumor antigen p53 (Homo sapiens) (UniProt P04637); assay: Primary qHTS for small molecule compounds that upregulate eGFP-tagged delta133p53alpha (in N-terminal) cells. (AID 2060322); conditions: NCI-H358 eGFP-delta133p53alpha fluorescence, 24 h; activation: active compounds read high; note: nearly all actives have a fitted effect of over 75% in size; note: potency is the fitted concentration of half-maximal effect;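 for activation: cells pre-induced with doxycycline then dosed without doxycycline; series mostly up to about 56 µM; 0% = DMSO vehicle and 100% = reference activator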
Method in brief: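 NCI-H358 cells pre-induced 24 h with 10 ng/ml doxycycline for eGFP-delta133p53alpha, plated dox-free and exposed 24 h at 37C to titrated compounds. Fixed, Hoechst-stained; gated GFP peak intensity by laser scanning cytometry, normalized to DMSO (0%) and 57.5 uM 5-azacytidine (100%).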

[2] = molecular target: Aldehyde dehydrogenase, mitochondrial (Homo sapiens) (UniProt P05091); assay: qHTS for Inhibitors of the Aldehyde Dehydrogenase Family (ALDH2) Primary screen (AID 2061308);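 note: plate controls were vehicle for no effect and reference inhibitor for full effect; nearly all actives have a fitted effect of over 55% in size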
[3] = molecular target: Retinaldehyde dehydrogenase 3 (Homo sapiens) (UniProt P47895); assay: qHTS for Inhibitors of the Aldehyde Dehydrogenase Family (ALDH1A3) Validation screen (AID 2061312); note: nearly all actives have a fitted effect of over 45% in size; note: potency is the fitted concentration of half-maximal effect; for activity change, negative = inhibition: % is set by controls: 0 for no effect and ±100 for the full control effect
[4] = molecular target: Retinaldehyde dehydrogenase 3 (Homo sapiens) (UniProt P47895); assay: qHTS for Inhibitors of the Aldehyde Dehydrogenase Family (ALDH1A3) Primary screen (AID 2061315);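 note: plate controls were DMSO vehicle for no effect and reference inhibitor for full effect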

Chain of Cellular tumor antigen p53 (Homo sapiens) (P04637 whole entry, looked up): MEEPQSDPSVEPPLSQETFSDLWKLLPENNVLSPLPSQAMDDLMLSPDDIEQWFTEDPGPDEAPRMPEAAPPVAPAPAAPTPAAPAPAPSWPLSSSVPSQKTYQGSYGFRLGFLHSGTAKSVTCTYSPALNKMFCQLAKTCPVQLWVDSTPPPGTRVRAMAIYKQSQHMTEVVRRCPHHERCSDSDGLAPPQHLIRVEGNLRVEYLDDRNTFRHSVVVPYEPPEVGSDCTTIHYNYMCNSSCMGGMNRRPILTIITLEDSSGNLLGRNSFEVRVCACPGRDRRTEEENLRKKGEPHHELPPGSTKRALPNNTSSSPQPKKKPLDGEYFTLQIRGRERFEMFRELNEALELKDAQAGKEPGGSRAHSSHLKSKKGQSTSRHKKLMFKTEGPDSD

Fc1ccc(-c2cncc(CN3CCN(c4cccc5c4OCCO5)CC3)c2)cc1
inactive: activation [1] -10% | Potency [2] | Potency [3] | Potency [4]

c1ccc(-c2ncc(CN3CCN(c4ncccn4)CC3)[nH]2)cc1
inactive: activation [1] -2.39% | Potency [2] | Potency [3] | Potency [4]

O=C(O)c1cc(-c2ccccc2)nc2ccccc12
inactive: activation [1] -7.34% and -10% and -1.43% | Potency [2] | Potency [3] | Potency [4]

Cc1cc(C)c(-c2csc(NC(=O)c3ccccc3)n2)c(C)c1
inactive: activation [1] 21% | Potency [2] | Potency [3] | Potency [4]

CC(=O)c1ccc2c(c1)[C@H](NC(=O)c1ccc(F)c(Cl)c1)[C@H](O)C(C)(C)O2
inactive: activation [1] 7.16% | Potency [2] | Potency [3] | Potency [4]

C=C1CCN([C@H](C)[C@](O)(Cn2cncn2)c2ccc(F)cc2F)CC1
inactive: activation [1] -19.1% | Potency [2] | Potency [3] | Potency [4]

O=C(NCC1(N2CCN(c3ccccc3)CC2)CCOCC1)c1cccnc1Sc1ccccc1
inactive: activation [1] -3.34% | Potency [2] | Potency [3] | Potency [4]

CN(C)CCc1c[nH]c2ccc(C[C@H]3COC(=O)N3)cc12
inactive: activation [1] -0.837% and -21.4% and -11.5% | Potency [2] | Potency [3] | Potency [4]

C#CCN(Cc1cc2c(=O)[nH]c(C)nc2cc1Br)c1ccc(C(=O)NCc2cccnc2)cc1
inactive: activation [1] -5.73% | Potency [2] | Potency [3] | Potency [4]

O=C(c1cn(Cc2cncn2Cc2ccc(Br)cc2)cc1-c1cccc2ccccc12)N1CCOCC1
inactive: Potency [2] | Potency [3] | Potency [4]
active: Potency [1] 26.9 µM

Cc1nc(C(=O)N2CCC[C@H]2Cc2nnc(-c3ccccc3)o2)c(-c2ccccc2F)s1
inactive: activation [1] 3.82% | Potency [2] | Potency [3] | Potency [4]

Cc1ccc2nc(N)[nH]c(=O)c2c1Sc1ccncc1
active: Potency [3] 7.94 µM
inactive: activation [1] -10% and -17.7% | Potency [2] | Potency [4]

O=C(O)C1CN(Cc2ccc(-c3nc4cc(Cc5ccccc5F)ccc4s3)c(F)c2)C1
inactive: activation [1] -12.4% | activity change, negative = inhibition [2] -1.77% [at 11.2 µM] | activity change, negative = inhibition [3] -10% [at 20.1 µM] | activity change, negative = inhibition [4] -4.23% [at 11.2 µM]

COc1ccc(N2CCOCC2)c2sc(NC(=O)N3CCC(C)(O)CC3)nc12
inactive: activation [1] -5.25% | Potency [2] | Potency [3] | Potency [4]

O=C(CCc1nnc2n(Cc3ccc(Cl)cc3)c(=O)c3ccccc3n12)NCCC1=CCCCC1
inactive: activation [1] 4.3% | Potency [2] | Potency [3] | Potency [4]

O=C(NCCN1CCC(n2c(=O)[nH]c3ccccc32)CC1)c1cc2cc(F)ccc2[nH]1
inactive: activation [1] 23.9% | Potency [2] | Potency [3] | Potency [4]

Cc1ccccc1CN1CCn2c1nc1c(c2=O)CN(Cc2ccccc2)CC1
inactive: activation [1] 0.477% | Potency [2] | Potency [3] | Potency [4]

CCCCC(=O)N1c2ccccc2NC2=C(C(=O)CCC2)C1c1ccccc1Cl (stereo unspecified)
inactive: activation [1] -4.77% | Potency [2] | Potency [3] | Potency [4]

CS(=O)(=O)Nc1ccc2oc3c(OC(F)F)ccc(C(=O)Nc4c(Cl)cncc4Cl)c3c2c1
inactive: activation [1] 22% | Potency [2] | Potency [3] | Potency [4]

CCN=C1N[C@@H]2[C@@H](O)[C@H](O)[C@@H](CO)O[C@@H]2S1
inactive: activation [1] 1.43% | Potency [2] | Potency [3] | Potency [4]

COc1ccc([C@H]2CNC(=O)C2)cc1OC1CCCC1
inactive: activation [1] -26.3% | Potency [2] | Potency [3] | Potency [4]

O=C(O)C[C@@H](NC(=O)c1cc(-c2ccc(-c3ccncc3)cc2)cs1)c1ccccc1
inactive: activation [1] -1.43% | Potency [2] | Potency [3] | Potency [4]

CN(C)C(=O)C(O)C(Cc1ccccc1)NC(=O)c1cc2cc(Cl)ccc2[nH]1 (stereo unspecified)
inactive: activation [1] -1.43% | Potency [2] | Potency [3] | Potency [4]

COc1ccccc1Oc1c(NS(=O)(=O)c2ccc(C)cn2)nc(-c2ccncc2)nc1OC
inactive: activation [1] 20% | Potency [2] | Potency [3] | Potency [4]

Cc1c(NC(=O)N2CCOCC2)ccc2c1c1ccccc1n2C(C)C
inactive: activation [1] -19.1% | Potency [2] | Potency [3] | Potency [4]

CCCC(Nc1nc(-c2ccc(NC(=O)NCC)c(OC)c2)ncc1C)c1cccnc1 (stereo unspecified)
inactive: activation [1] -2.86% | Potency [2] | Potency [3] | Potency [4]

CCOc1ccc(-n2c([C@@H](C)N(Cc3cccnc3)C(=O)Cc3ccc(OC(F)(F)F)cc3)nc3ncccc3c2=O)cc1
active: Potency [1] 19 µM
inactive: Potency [2] | Potency [3] | Potency [4]

O=C(NCc1ccccc1)c1ccc2c(=O)n(-c3cccc(C(F)(F)F)c3)c(=S)[nH]c2c1
inactive: activation [1] -9.55% | Potency [2] | Potency [3] | Potency [4]

C#CCN(Cc1cc2c(=O)n(C)c(CN3CCN(C)CC3)nc2cc1Cl)c1ccc(C(=O)NCc2cccnc2)cc1
inactive: activation [1] 0.955% | Potency [2] | Potency [3] | Potency [4]
